PubChem BioAssay (NCI)
This is part of a sample that, as a whole, favours compounds with a hit. Of some 79,000 tested, about 15% had one in any assay. The source made the active and inactive calls. Rule as the data show it: active = growth inhibition above about 70%; inactive = the rest.

What was measured:
[1] = NCI Yeast Anticancer Drug Screen. Data for the rad50 strain (AID 155);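 also: 0% = growth of vehicle-only cultures of the same strain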; settings: S. cerevisiae rad50 strain growth inhibition, stronger effect = higher value
Procedure, shortened: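 Cells are treated with compound, grown, and their growth is then scored against vehicle-only cultures of the same repair-deficient yeast strain.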

[2] = NCI Yeast Anticancer Drug Screen. Data for the mec2-1 strain (AID 157); settings: S. cerevisiae mec2-1 strain, stronger effect = higher value
Procedure, shortened: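 Each compound was tested on mec2-1 yeast, a strain altered in DNA damage repair or cell cycle control. Growth inhibition is reported relative to vehicle.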

[3] = NCI Yeast Anticancer Drug Screen. Data for the sgs1 mgt1 strain (AID 161);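 also: 0% = growth of cultures given vehicle only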; settings: S. cerevisiae sgs1 mgt1 strain, stronger effect = higher value
Procedure, shortened: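 Read-out: growth inhibition vs vehicle controls. Cells: mutant yeast strain deficient in DNA damage repair.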

[4] = NCI Yeast Anticancer Drug Screen. Data for the cln2 rad14 strain (AID 165);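 also: 0% = growth equal to vehicle treated cultures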; settings: S. cerevisiae cln2 rad14 strain, stronger effect = higher value
Procedure, shortened: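 Test compounds were added to cln2 rad14 yeast cultures; inhibition of growth was then determined by comparison with vehicle treatment.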

[5] = NCI Yeast Anticancer Drug Screen. Data for the bub3 strain (AID 167); settings: S. cerevisiae bub3 mutant strain, stronger effect = higher value
Procedure, shortened: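 Part of a panel of yeast mutants defective in DNA damage repair or cell cycle regulation. Each strain is grown with compound, and inhibition is calculated relative to solvent-treated cultures.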

[6] = NCI Yeast Anticancer Drug Screen. Data for the mlh1 rad18 strain (AID 175); settings: S. cerevisiae mlh1 rad18 strain growth inhibition, stronger effect = higher value
Procedure, shortened: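 Inhibition values reflect reduced growth of mutant yeast versus vehicle-treated controls following compound exposure; the mutations affect DNA damage repair.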

[7] = at 5.0 µM (retest, dose inferred, filed as 0.5)
[8] = at 50.0 µM (retest, dose inferred, filed as 5.0)

Measured: growth inhibition

CC12CCC(C(Br)(Br)C1=O)C2(C)C (stereo not given)
active: [3]; at 50.0 µM 72.1% | [5]; [8] 74% | [5]; at 50.0 µM 86.8% | [6]; at 50.0 µM 88.7%
inactive: [1]; [7] 29% | [1]; [8] 60% | [1]; at 50.0 µM 40.6% | [2]; [7] 17% | [2]; [8] 46% | [2]; at 50.0 µM 59.4% | [3]; [7] 26% | [3]; [8] 56% | [4]; [7] 22% | [4]; [8] 41% | [4]; at 50.0 µM 30.5% | [5]; [7] 18% | [6]; [7] 16% | [6]; [8] 68%

CCCn1c2ccccc2c2ccc3c(c21)C(=O)C=CC3=O
active: [2]; [8] 80% | [3]; [8] 73% | [3]; at 50.0 µM 70.7% | [5]; [8] 80% | [6]; [8] 77%
inactive: [1]; [7] 31% | [1]; [8] 69% | [1]; at 50.0 µM 67.8% | [2]; [7] 27% | [2]; at 50.0 µM 61.9% | [3]; [7] 37% | [4]; [7] 18% | [4]; [8] 35% | [4]; at 50.0 µM 56.3% | [5]; [7] 37% | [5]; at 50.0 µM 65% | [6]; [7] 42% | [6]; at 50.0 µM 62.7%

NS(=O)(=O)c1ccc(Nc2c3ccccc3nc3c(C(=O)NC(CO)(CO)CO)cccc23)cc1
inactive: [1]; [7] -14% | [1]; [8] 24% | [1]; at 50.0 µM 18.9% | [2]; [7] -11% | [2]; [8] -10% | [2]; at 50.0 µM -1% | [3]; [7] -5% | [3]; [8] -13% | [3]; at 50.0 µM 15.3% | [4]; [7] 25% | [4]; [8] -10% | [4]; at 50.0 µM 45.5% | [5]; [7] -9% | [5]; [8] -8% | [5]; at 50.0 µM 12.9% | [6]; [7] -14% | [6]; [8] 9% | [6]; at 50.0 µM 15.9%

O=C(C[P+](c1ccccc1)(c1ccccc1)c1ccccc1)c1ccc(Br)cc1
inactive: [1]; [7] 67% | [2]; [7] 53% | [4]; [7] 22% | [5]; [7] 62% | [6]; [7] 69%
active: [1]; [8] 96% | [1]; at 50.0 µM 98.8% | [2]; [8] 98% | [2]; at 50.0 µM 97.4% | [3]; [7] 82% | [3]; [8] 99% | [3]; at 50.0 µM 96.8% | [4]; [8] 96% | [4]; at 50.0 µM 95.9% | [5]; [8] 97% | [5]; at 50.0 µM 97.7% | [6]; [8] 97% | [6]; at 50.0 µM 96%

CC(=O)c1sc(Nc2ccc(Cl)c(Cl)c2)nc1C
active: [1]; at 50.0 µM 95% | [2]; at 50.0 µM 81% | [3]; at 50.0 µM 97% | [4]; at 50.0 µM 91.2% | [5]; at 50.0 µM 81.8% | [6]; at 50.0 µM 93.2%
inactive: [1]; [7] 8% | [1]; [8] 35% | [2]; [7] 4% | [2]; [8] 19% | [3]; [7] 27% | [3]; [8] 22% | [4]; [7] 1% | [4]; [8] 35% | [5]; [7] 1% | [5]; [8] 56% | [6]; [7] 15% | [6]; [8] 47%

COc1ccc(-c2cc(-c3ccc4c(c3)CC(C)O4)nc(N)n2)cc1 (stereo not given)
inactive: [1]; [7] 20% | [1]; [8] 1% | [2]; [7] 0% | [2]; [8] -14% | [3]; [7] 20% | [3]; [8] 3% | [4]; [7] 19% | [4]; [8] 15% | [5]; [7] 19% | [5]; [8] 15% | [6]; [7] -16% | [6]; [8] -19%
active: [1]; at 50.0 µM 90.8% | [2]; at 50.0 µM 90.8% | [3]; at 50.0 µM 91.2% | [4]; at 50.0 µM 86.5% | [5]; at 50.0 µM 88.7% | [6]; at 50.0 µM 88.7%

CCCCCCC/C=C\C(=O)O
active: [6]; at 50.0 µM 74.5%
inactive: [1]; [7] 0% | [1]; [8] 13% | [1]; at 50.0 µM 35.5% | [2]; [7] 4% | [2]; [8] 32% | [2]; at 50.0 µM 17.9% | [3]; [7] 1% | [3]; [8] 38% | [3]; at 50.0 µM 33.6% | [4]; [7] 4% | [4]; [8] 25% | [4]; at 50.0 µM 38.9% | [5]; [7] 5% | [5]; [8] 23% | [5]; at 50.0 µM 6.4% | [6]; [7] 1% | [6]; [8] 36%

CCCCCCCCCCCCCCCC[N+](C)(C)C(C)c1ccccc1 (stereo not given)
active: [1]; [7] 98% | [1]; [8] 98% | [1]; at 50.0 µM 90.5% | [2]; [7] 98% | [2]; [8] 99% | [2]; at 50.0 µM 90.7% | [3]; [7] 99% | [3]; [8] 99% | [3]; at 50.0 µM 90.5% | [4]; [7] 99% | [4]; [8] 99% | [4]; at 50.0 µM 86% | [5]; [7] 98% | [5]; [8] 98% | [5]; at 50.0 µM 92.6% | [6]; [7] 98% | [6]; [8] 97% | [6]; at 50.0 µM 91.8%

CCOC(=O)n1c2ccccc2c(=O)n1CCO
active: [1]; at 50.0 µM 97.5% | [2]; at 50.0 µM 98.9% | [3]; at 50.0 µM 87.7% | [5]; at 50.0 µM 97.3%
inactive: [1]; [7] -23% | [1]; [8] -15% | [2]; [7] -16% | [2]; [8] -19% | [3]; [7] -19% | [3]; [8] -12% | [4]; [7] -32% | [4]; [8] -18% | [4]; at 50.0 µM 43.2% | [5]; [7] -28% | [5]; [8] -11% | [6]; [7] -33% | [6]; [8] -11% | [6]; at 50.0 µM 50%

COc1ccc(/C=C/c2ccnc3ccccc23)cc1OC
inactive: [1]; [7] 17% | [2]; [7] 2% | [3]; [7] 9% | [4]; [7] 6% | [5]; [7] -8% | [6]; [7] 11%
active: [1]; [8] 96% | [1]; at 50.0 µM 86.4% | [2]; [8] 97% | [2]; at 50.0 µM 90.9% | [3]; [8] 98% | [3]; at 50.0 µM 87.9% | [4]; [8] 89% | [4]; at 50.0 µM 83.7% | [5]; [8] 98% | [5]; at 50.0 µM 82.5% | [6]; [8] 96% | [6]; at 50.0 µM 84.9%
